Nrf2 block – blocks Nrf2 signaling. A549 ARE-Fluc reporter, luciferase luminescence, 18-24 h. Potency, µM (top dose mostly 46 µM), without a hit: at the highest dose activity change, negative = inhibition, hits mostly inhibitors. 360,000 tested, 2.1% active. AID 504444; also: % is scaled to controls: 0 for no effect and ±100 for the full control effect; nearly all actives have a fitted effect of over 60% in size
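A549 ARE_Fluc cells, 5000/well, 5% FBS OPTI-MEM; compounds in dose-response, 18-24 h at 37 °C/5% CO2; CellTiter-Fluor viability read (Ex 405/Em 525), then BugLite luciferase luminescence = Nrf2 activity.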
ATXN viability – cell viability loss in ATXN counter-screen; AID 651635; Potency, µM (series often up to 56.7 µM), hits mostly cytotoxic; S2 cells (HEK-293 line with an ATXN2-luciferase reporter) viability, CellTiter-Fluor protease fluorescence, 24 h; 400,000 tested, 0.49% active; also: nearly all actives have a fitted effect of over 40% in size
HepG2 viability – counter-screen for TGF-b inhibitors: cytotoxicity in HepG2 cells. HepG2 CAGA-GFP viability, ATP luminescence, 18 h. Potency, µM (highest dose often 46.1 µM), inactives show at the highest dose activity change, negative = cytotoxicity, most hits filed as cytotoxic. 410,000 tested, 0.76% active. AID 588856
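CellTiter-Glo luminescence gave cytotoxicity after 18 hours at 37 degrees C. The cells were HepG2 CAGA-GFP in 1% FBS DMEM, stimulated with 500 pg/mL TGF-beta after compound addition. %Activity was normalised to no-cell wells (complete cell-killing) and DMSO (no toxicity), and curves were fitted and classified.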
TGFb SMAD3 inh – TGF-b pathway inhibition. HepG2 CAGA-GFP TGF-b/SMAD3 reporter, GFP fluorescence, 18 h; TGF-beta stimulated, 500 pg/mL final. 410,000 tested, 1.2% active. AID 588855. Potency, µM (highest dose often 46.1 µM), without a hit: at the highest dose activity, negative = inhibition, usual class: inhibitors; also: % is scaled to controls: 0 for no effect and ±100 for the full control effect; nearly all actives have a fitted effect of over 65% in size
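Inhibition of TGF-beta-driven CAGA-GFP reporter expression in HEPG2 cells is measured by cellular GFP fluorescence after 18 h stimulation with 500 pg/mL recombinant TGF-beta in 1% FBS medium at 37 degrees C.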
A549 tox – A549 cytotoxicity, counter-screen for Nrf2 inhibitors; Potency, µM (titrated, usually from 46 µM), inactives show at the top dose activity change, negative = cytotoxicity, usual class: inhibitors; A549 ARE-Fluc cells, CellTiter-Fluor viability, 18-24 h; 390,000 tested, 0.16% active; also: % is scaled to controls: 0 for no effect and ±100 for the full control effect
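Cytotoxicity counterscreen: CellTiter-Fluor fluorescence was measured in A549 ARE_Fluc cells after 18-24 h of compound exposure in a concentration series. The subsequent BugLite luminescent read reports ARE-luciferase activity.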
ATXN2 expr inh – ATXN2 expression inhibition | AID 1745845 | Potency, µM (titrated, usually from 57 µM), inactives show at the highest dose activity change, negative = inhibition, usual class: inhibitors | HEK-293 ATXN2-luciferase reporter, luminescence, 24 h | 360,000 tested, 0.72% active; also: % is scaled to controls: 0 for no effect and ±100 for the full control effect; nearly all actives have a fitted effect of over 55% in size
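qHTS (up to 57 uM final) was run with 24 h compound exposure of reporter cells at 37 °C. Each well was multiplexed: SteadyGlo luminescence measured ATXN2-luciferase expression after a fluorogenic Gly-Phe-AFC viability readout (25 uM final).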
Active calls of the source: *; i = inactive; ? = inconclusive; / = no result shown; [ ] = another dose, or the depositor's remark. A selection: hits, their analogues and other compounds. The true share with any hit is near 3.8%. Calls follow the shape of the dose curve; as a rule, active = well fitted curve in the direction sought with a large enough effect; inconclusive = small, poorly fitted or top-dose-only effect, or another doubt; inactive = no such curve, though single readings can be large; an effect the other way counts as inactive or inconclusive. Potency is read from the fitted curve at half-maximal effect.

SMILES	Nrf2 block	ATXN viability	HepG2 viability	TGFb SMAD3 inh	A549 tox	ATXN2 expr inh
COc1ccc(-n2c(=O)c3ccccc3n(Cc3ccccc3C)c2=O)c(OC)c1	-4%[9.27 µM]	?	-3%	-33%	0%	-18%
Cc1ccc(C(=O)NCCc2cccs2)cc1	?	i	-3%	5%	1%	14µM*
Oc1ccccc1-c1cc(-c2cccc(F)c2)n[nH]1	?	i	-57%	-23%	-6%	161%
COc1cccc(CNC(=O)CSC2=Nc3ccccc3N=C(c3ccc(F)cc3)C2)c1	/	?	-24%	0%	-3%	-23%
CCOc1ccc(Nc2nc(-c3c(C)nc4ccccn34)cs2)cc1	/	/	/	/	/	-9%
CCc1ccc(-n2c(=O)c3cccnc3n2CC(=O)Nc2ccccc2C(F)(F)F)cc1	?	/	11µM*	?	-11%	/
CCCc1cc(-c2n[nH]c(C(=O)OCC)c2-c2cscn2)c(O)cc1O	29µM*	i	-48%	?	-12%	-1%
CC(C)c1ccc(NC(=O)Nc2nc(C(N)C3CCCCC3)cs2)cc1 (stereo unspecified)	/	?	10µM*	22µM*	/	?
CN1CCN(c2ccc(S(=O)(=O)N3CCCCC3)cc2NC(=O)/C=C/c2ccc(OC(F)F)cc2)CC1	3%	i	-100%	?	-18%	-34%
Cc1c(C(=O)N2CCC(C)CC2)sc2ncnc(N(C)c3ccccc3)c12	18µM*	i	-3%	1%	-9%	-4%
Cc1nc(-c2ccc(S(=O)(=O)Nc3cc(Cl)ccc3C)cc2)co1	/	i	-14%	-11%	-8%	-21%
O=C(C[C@@H]1C[C@H]2c3cc(NC(=O)C4CCC4)ccc3O[C@H]2[C@@H](CO)O1)NCc1ccc(-c2ccccc2)cc1	/	?	16µM*	?	/	?
COc1cc(OC)c(NC(=O)C2CCN(S(=O)(=O)c3ccc4c(c3)oc(=O)n4C)CC2)cc1Cl	-7%	i	-10%	-23%	0%	-6%
CCCC/C(O)=C1\C(=O)CCCC1=NCCc1c(C)[nH]c2ccccc12	3%	i	-13%	-11%	2%	-8%
CN1CCN(CC(=O)N2N=C(c3cccs3)CC2c2ccco2)CC1 (stereo unspecified)	1%	i	0%	8%	-4%	-2%
CCCCS(=O)(=O)c1oc(-c2ccc(F)cc2)nc1S(=O)(=O)c1ccccc1	21µM*	/	5.6µM*	2.8µM*	?	/
Cc1cc(Nc2cccc([N+](=O)[O-])c2)c2ccccc2n1	-18%	i	-20%	-15%	1%	-12%
C=CCC(Nc1ccccc1)C12C=CC(O1)C(C(=O)OC)=C2C(=O)OC (stereo unspecified)	?	/	14µM*	?	-19%	?
CC(=O)Nc1ccc(-c2csc(Nc3cc(C)ccn3)n2)cc1	?	?	-42%	?	?	-5%
CC(=O)NCCc1nc2ccccc2n1CCCCOc1ccc(Cl)cc1	?	?	-41%	?	2%	?
Cc1ccccc1OCCC(=O)Nc1ccc(S(=O)(=O)N2CCCC2)cc1	/	?	-39%	-9%	/	/
O=C(NCCc1ccccc1)[C@@H]1CC=C[C@@H]2CCN(C3CC3)C(=O)[C@@H]21	/	/	13%	-1%	/	/
Cc1ccc(C)c(S(=O)(=O)N2CCCC2CNC(=O)c2ccc([N+](=O)[O-])cc2)c1 (stereo unspecified)	18µM*	i	-17%	-24%	-1%	?
Cc1cccc(C(=O)Nc2nnc(S(=O)(=O)N3CCC(C)CC3)s2)c1	?	i	-11%	?	-1%	-10%
O=C(Cc1ccc(F)cc1)Nc1nc(-c2ccc(F)c(F)c2)cs1	23µM*	i	-39%	?	-29%	-26%
SMILES	Nrf2 block	ATXN viability	HepG2 viability	TGFb SMAD3 inh	A549 tox	ATXN2 expr inh
CCN(CC(=O)Nc1cc(Cl)ccc1OC)CC(=O)NC1CCS(=O)(=O)C1 (stereo unspecified)	0%	i	4%	-1%	0%	/
Cc1ccc(C)c(-n2[nH]c3c4c(ccc3c2=O)C(=O)c2ccccc2C4=O)c1	23µM*	i	1%	-2%	?	-8%
Cc1[nH]c(C=C2C(=O)Nc3ccccc32)c(C)c1CCC(=O)O	/	/	/	/	/	1.1µM*
COc1ccc2c(c1)c(=O)c(S(=O)(=O)c1ccc(F)cc1)cn2Cc1ccccc1Cl	14%	i	-15%	9%	7%	-10%
CCOc1ccc(-c2c(C(=O)N/N=C/c3c[nH]c4ccccc34)nnn2-c2nonc2N)cc1	?	i	-14%	?	2%	-25%
COc1ccc(CNc2ncnc3sccc23)cc1OC	10µM*	i	5%	4%	1%	-21%
Cc1c(OC(C)C(=O)NCc2ccncc2)ccc2c3c(c(=O)oc12)CCCC3 (stereo unspecified)	23µM*	i	-16%	0%	-1%	?
CCC(C)Sc1cccc(-c2nc3ccc(Cl)cn3c2NCc2ccccc2)c1 (stereo unspecified)	?	i	-7%	?	?	-32%
CC1=CC(C)(C)Nc2ccc(OC(=O)CN3C(=O)c4ccccc4C3=O)cc21	?	/	18µM*	-14%	-2%	28µM*
C=CCN1C(=O)/C(=C2/Sc3ccccc3N2CC)SC1=S	-21%	?	-6%	0%	-4%	-14%
O=C(CNc1ccc(C(F)(F)F)cc1)Nc1cccc(S(=O)(=O)N2CCCCC2)c1	/	?	-53%	?	/	/
COc1cccc(/C=N/NC(=O)c2[nH]c(C)c(C(=O)N/N=C/c3cccc(OC)c3O)c2C)c1O	?	i	-46%	?	-7%	14µM*
CCCCCn1c(N2CCC(Cc3ccccc3)CC2)nc2c1c(=O)[nH]c(=O)n2C	23µM*	/	11µM*	?	?	?
C=CCOc1ccc(/C=C/C(=O)OCC(=O)NCc2ccco2)cc1	-14%	i	0%	-7%	-9%	6%
COc1ccc(OC)c(S(=O)(=O)CC(=O)c2cc3ccc(OC)cc3oc2=O)c1	0%	i	3%	0%	-6%	/
CCn1cc([N+](=O)[O-])c(C(=O)N2N=C(c3ccc4ccccc4c3)CC2c2ccccc2O)n1 (stereo unspecified)	?	?	-75%	14µM*	?	?
COc1ccc(OCc2nc3ccccc3n2C(C)C)cc1	23µM*	/	0%	3%	0%	1%
COc1ccc(C(CCNC(C)c2ccccc2)c2ccc(F)cc2)cc1 (stereo unspecified)	14%	?	-73%	13µM*	9%	28µM*
